Consider 40 compounds from PubChem BioAssay (NCATS).

Records with an inconclusive call do not appear. A call without a number means that no potency is given here. The source made the active and inactive calls. Calls follow the shape of the dose curve; as a rule, active = well fitted cell-killing curve with a large enough effect; inconclusive = small, poorly fitted or top-dose-only effect, or effect the other way; inactive = no such curve, though single readings can be large or run the other way.
Potency is read from the fitted curve at half-maximal effect.

A short description of this experiment: Quantitative High-Throughput drug screen in 47 multiple myeloma cell lines against the NCATS MIPE library collection: H1112_PLB cell viability assay (AID 1918967; also: nearly all actives have a fitted effect of over 30% in size). The settings on record: H1112 myeloma cells viability, ATP luminescence, 48 h; series mostly up to 45.8 µM. An excerpt:
PI: Beverly A. Mock Ph.D.
Laboratory of Cancer Biology and Genetics,
Center for Cancer Research, National Cancer Institute,
National Institute of Health, Bethesda, Maryland
Drug resistance and disease progression are common in multiple myeloma (MM) patients, underscoring the need for new therapeutic combinations. […] We hypothesized that effective combinations would reduce MYC expression and enhance p16 activity. […] These preclinical data identify potentially useful drug combinations for evaluation in drug-resistant MM and reveal potential mechanisms of combined drug sensitivity.
Described herein is the primary MIPE qHTS used to cherrypick compounds. Validated compounds were then further tested for potential synergistic activiy.
[1] Peat TJ, Gaikwad SM, Dubois W, Gyabaah-Kessie N, Zhang S, Gorjifard S, Phyo Z, Andres M, Hughitt VK, Simpson RM, Miller MA, Girvin AT, Taylor A, Williams D, D'Antonio N, Zhang Y, Rajagopalan A, Flietner E, Wilson K, Zhang X, Shinn P, Klumpp-Thomas C, McKnight C, Itkin Z, Chen L, Kazandijian D, Zhang J, Michalowski AM, Simmons JK, Keats J, Thomas CJ, Mock BA. Drug combinations identified by high-throughput screening promote cell cycle transition and upregulate Smad pathways in myeloma. Cancer Lett. 2023 Aug 1;568:216284. doi: 10.1016/j.canlet.2023.216284. Epub 2023 Jun 24. PMID: 37356470; PMCID: PMC10408729.
SEQUENCE No. (e.g., 1, 2, 3, etc.); […] (e.g., Cells, Incubation, Reagent, etc.); VALUE and DESCRIPTION.
1; Cells; 5 uL; white, solid bottom 1536-well Greiner assay plate.
2; Compounds; 23 nL; Kalypsis pin tool (Wako USA) equipped with a 1536-well pin head to transfer to the assay plates.
3; Incubation; 48 hours; 37C incubation.
4; Reagent;5uL; CellTiter Glo (Promega).
5; Detector; 425V; Luminescence; Viewlux PerkinElmer.
NOTES (numbers refer to Sequence numbers above)
1. The cell-based screening methods employed in this study were like those previously published. Briefly, the corresponding myeloma cell lines were screened in 1,536-well plates with 500 cells, 5-uL per well for inhibition of cell viability (assessed by measuring ATP levels with CellTiterGlo).
2. NCATS MIPE 4.0 library of approved and investigational drugs were added using the Kalypsis pin tool. Wells treated with DMSO only for 100% viability and media only wells for 0% viability were used as controls.
3. The assay plates were covered and incubated for 48 hours in a 37C, 5% CO2 incubator with controlled humidity.
4. After 48 hours, CellTilter-GloTM luminescent substrate mix (Promega) reagent was added to the assay plate and plates we incubated for 5 min at room temperature.
5. Signal was measured as median relative luminescence units on a ViewLux (PerkinElmer) multiplate reader.
[1] Heske CM, Davis MI, Baumgart JT, Wilson K, Gormally MV, Chen L, Zhang X, Ceribelli M, Duveau DY, Guha R, Ferrer M, Arnaldez FI, Ji J, Tran HL, Zhang Y, Mendoza A, Helman LJ, Thomas CJ. Matrix Screen Identifies Synergistic Combination of PARP Inhibitors and Nicotinamide Phosphoribosyltransferase (NAMPT) Inhibitors in Ewing Sarcoma. Clin Cancer Res. 2017 Dec 1;23(23):7301-7311. doi: 10.1158/1078-0432.CCR-17-1121. Epub 2017 Sep 12. PMID: 28899971; PMCID: PMC6636827.
Regarding `CC(C)(F)C[C@H](N[C@@H](c1ccc(-c2ccc(S(C)(=O)=O)cc2)cc1)C(F)(F)F)C(=O)NC1(C#N)CC1`, the Potency entry is “inactive”. In the case of `COc1ccc(-c2oc3c(CC=C(C)C)c(O)cc(O)c3c(=O)c2O)cc1` it was 16.6 µM (active).

As for `C[C@]12CCC3=C4CCC(=O)C=C4CC[C@@H]3[C@H]1CC[C@@]2(O)CC#N`, the Potency entry is “inactive”. In the case of `COc1ccc(CCN(C)CCCOc2ccc(S(=O)(=O)c3[nH]c4ccccc4c3C(C)C)cc2)cc1OC` it was 18.7 µM (active). In the case of `CC(=O)O[C@]1(C(C)=O)CC[C@H]2[C@@H]3C=C(Cl)C4=CC(=O)[C@@H]5C[C@H]5[C@]4(C)[C@@H]3CC[C@@]21C` it was 9.35 µM (active). The result for `O=C(NCCCCN1CCOCC1)c1cc2ccccc2o1` reads “inactive”. On to `N[C@@H](CC(=O)N1CCn2c(nnc2C(F)(F)F)C1)Cc1cc(F)c(F)cc1F`, for which the Potency result is “inactive”.

With `Cn1cc(-c2ccc3nnc(Sc4ccc5ncccc5c4)n3n2)cn1`, the Potency entry is “inactive”. In the case of `CN1C(=O)C(Cc2c[nH]c3ccccc23)NC1=S` (stereo not given) it was “inactive”. In the case of `COc1c(C)cnc(Cn2cnc3c(Cl)nc(N)nc32)c1C` it was 0.132 µM (active); in that of `Cc1ccc2c(c1)c1c(n2CCc2ccc(C)nc2)CCN(C)C1`, “inactive”; in that of `Cc1nc2c([nH]1)CCN(C(=O)c1ccc(NC(=O)c3ccccc3-c3ccccc3)cc1)c1ccccc1-2`, “inactive”. The result for `C#C[C@]1(O)CC[C@H]2[C@H]3CCc4cc(OC)ccc4[C@H]3CC[C@@]21C` reads “inactive”.

On to `CCCCn1c(=O)n(Cc2ccccc2F)c(=O)c2[nH]c(Cc3ccc(NC(C)=O)cc3)nc21`, for which the Potency entry is “inactive”. `COc1cc2c(cc1OC)[C@@H]1Cc3ccc(OC)c(OC)c3CN1CC2`: the Potency result is “inactive”.

In the case of `CC=C1C2C=C(C)CC1(N)c1ccc(=O)[nH]c1C2` (stereo not given), the Potency result was “inactive”. Take `Cc1ccc(S(=O)(=O)OCC(=O)Nc2ccc(C(=O)O)c(O)c2)cc1`: the Potency was 20.9 µM (active). In the case of `N=C1SC(=Cc2ccc(-c3ccc4c(c3)C(=O)NC4=O)o2)C(=O)N1c1ccc(Br)cc1` it was “inactive”. In the case of `O=C(Nc1ccccc1)Nc1ccc(-c2ccc(C(=O)[C@H]3CCC[C@H]3C(=O)O)cc2)cc1` it was “inactive”; in that of `CNC(=O)c1ccc2c(C(=Nc3cccc(CN(C)C)c3)c3ccccc3)c(O)[nH]c2c1`, 14.8 µM (active). In the case of `O=C(c1ccc(C(=O)N2CCC(N3CCCC3)CC2)c(Nc2ccccc2)c1)N1CCC(N2CCCC2)CC1` it was “inactive”. Consider `C[C@@H](N)c1ccc(C(=O)Nc2ccnc3[nH]ccc23)cc1`, for which the Potency was 23.5 µM (active).

As for `CCN(CCO)CCCOc1ccc2c(Nc3cc(CC(=O)Nc4cccc(F)c4)[nH]n3)ncnc2c1`, the Potency entry was “inactive”. In the case of `CCCCN(CCCC)CC(O)c1cc(Cl)cc2c1-c1ccc(Cl)cc1C2=Cc1ccc(Cl)cc1` (stereo not given) it was 26.4 µM (active); in that of `Cc1cc2c(cc1C1(c3ccc(C(=O)O)cn3)CC1)C(C)(C)CCC2(C)C`, 0.118 µM (active); in that of `CC(C)=CCCC(C)=CCCC(C)=CCCC(C)=CCCC(C)=CCCC(C)=CCCC(C)=CCCC(C)=CCCC(C)=CCO`, “inactive”. In the case of `CSc1cccc(Nc2ncc3cc(-c4c(Cl)cccc4Cl)c(=O)n(C)c3n2)c1` it was “inactive”; in that of `CC(C)CN(C[C@@H](O)[C@H](Cc1ccccc1)NC(=O)O[C@H]1CO[C@H]2OCC[C@H]21)S(=O)(=O)c1ccc(N)cc1`, 2.09 µM (active); in that of `CO[C@H]1O[C@@H]2O[C@@]3(C)CC[C@@H]4[C@@H](C)CC[C@@H]([C@H]1C)[C@@]24OO3`, 7.43 µM (active). In the case of `O=C1NC(=O)C(=Cc2ccc(-c3ccc(F)cc3O)o2)S1` it was 20.9 µM (active); in that of `C[C@@H](NC(=O)c1ncnc(N)c1Cl)c1ncc(C(=O)Nc2cc(C(F)(F)F)c(Cl)cn2)s1`, 16.6 µM (active); in that of `CCCCC[C@H](O)C=C[C@H]1[C@H](O)CC(=O)[C@H]1CCCCCCC(=O)O`, “inactive”. Take `CS(=O)(=O)c1ccc(C2=C(c3ccccc3)C(=O)OC2)cc1`: the Potency result is “inactive”.

As to `O=c1[nH]nc(OCCCc2ccc(Cl)cc2)c(NCc2cccnc2)c1Br`, the Potency is 10.5 µM (active). The result for `CO[C@H]1C=CO[C@@]2(C)Oc3c(C)c(O)c4c(O)c(c(C=NN5CCN(C)CC5)c(O)c4c3C2=O)NC(=O)C(C)=CC=C[C@H](C)[C@H](O)[C@@H](C)[C@@H](O)[C@@H](C)[C@H](OC(C)=O)[C@H]1C` reads “inactive”. In the case of `CC[C@]1(O)C[C@H]2CN(CCC3=c4ccccc4=N[C]3[C@@](C(=O)OC)(c3cc4c(cc3OC)N(C)[C@H]3[C@@](O)(C(N)=O)[C@H](O)[C@]5(CC)C=CCN6CC[C@]43[C@@H]65)C2)C1` it was 0.0332 µM (active); in that of `COc1cc2ncn(-c3cc(OCc4ccccc4S(C)(=O)=O)c(C#N)s3)c2cc1OC`, 3.72 µM (active). In the case of `CCC[C@@H](NC(=O)[C@@H]1[C@H]2CCC[C@@H]2CN1C(=O)[C@@H](NC(=O)[C@@H](NC(=O)c1cnccn1)C1CCCCC1)C(C)(C)C)C(=O)C(=O)NC1CC1` it was 18.7 µM (active); in that of `CCC(C)SSc1ncc[nH]1` (stereo not given), 5.26 µM (active). As for `CC1(C)[C@H]2CC[C@]3(C)[C@@H](C(=O)C=C4[C@@H]5C[C@@](C)(C(=O)O)CC[C@]5(C)CC[C@]43C)[C@@]2(C)CC[C@@H]1O`, the Potency result is “inactive”.
